# Experimental data taken from PubChem BioAssay AID602409 (Sanford-Burnham Center for Chemical Genomics, 2012).
# Some of the results follow. Active and inactive are the calls of the source.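 The calls were made as follows: active = mean inhibition over four retests above 40%; inactive = the rest.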
# Molecular target: C-X-C chemokine receptor type 6 (Homo sapiens) (UniProt O00574)
# Assay: CXCR6 beta-arrestin signal inhibition by hits – cell-based, single concentration, luminescence, confirmation (AID 602409);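 also: receptor stimulated with 10 nM CXCL16 agonist; beta-galactosidase fragment complementation upon beta-arrestin recruitment to receptor; plate controls were CXCL16 plus DMSO for no effect and DMSO without CXCL16 for full effect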
# Details: CHO-K1 CXCR6 PathHunter beta-arrestin, at 20 µM, stronger effect = higher value
# Chain of C-X-C chemokine receptor type 6 (Homo sapiens) (O00574 whole entry, looked up, the tested form may be a part): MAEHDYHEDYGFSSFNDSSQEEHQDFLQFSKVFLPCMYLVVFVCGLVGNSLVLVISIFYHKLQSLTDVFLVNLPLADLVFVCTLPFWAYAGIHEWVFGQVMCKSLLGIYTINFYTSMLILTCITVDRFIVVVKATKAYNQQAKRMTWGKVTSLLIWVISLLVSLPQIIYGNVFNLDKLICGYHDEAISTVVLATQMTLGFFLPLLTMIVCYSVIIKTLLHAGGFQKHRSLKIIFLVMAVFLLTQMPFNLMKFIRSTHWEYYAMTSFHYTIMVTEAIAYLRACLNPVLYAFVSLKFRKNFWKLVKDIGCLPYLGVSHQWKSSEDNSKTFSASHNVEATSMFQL
smiles,measurement,value
CC(=O)OC1C2(CC3N4C(=O)C5(CO)SSC4(CC31O)C(=O)N5C)OC(C)C(C)(C)C2=O (stereo unspecified),inhibition,68.1% (active)
